This is a sample that favours compounds with a hit; in the whole collection about 19% have one here.
IL-1B inflam inh: blocks inflammasome-driven IL-1 beta release; 360,000 tested, 4.7% active; THP-1 LPS/ATP IL-1B secretion, AlphaLISA, 16 h; hits give low values; AID 743279; activity change, % at 57.5 µM; in the data active = activity change below about -50%; inconclusive = mostly about -30% to -49%; note: % is set by controls: 0 for no effect and ±100 for the full control effect
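THP-1 cells pretreated 1 hr with compounds (up to 57.5 uM final), then stimulated with LPS (250 ng/mL final) plus ATP (1.25 mM final); secreted IL-1B measured by AlphaLISA after 16 hr, decreased signal indicating inhibition.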
TGFb inhibitor: inhibitors of TGF-b signaling; HepG2 CAGA-GFP TGF-b/SMAD3 reporter, GFP fluorescence, 18 h; TGF-beta stimulated, 500 pg/mL final; Potency, µM (titrated, usually from 46.1 µM), without a hit: at the highest dose activity, negative = inhibition, usual class: inhibitors; 410,000 tested, 1.2% active; AID 588855; note: potency is the fitted concentration of half-maximal effect; % is set by controls: 0 for no effect and ±100 for the full control effect; nearly all actives have a fitted effect of over 65% in size
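HEPG2 CAGA-GFP reporter cells (1000/well, DMEM with 1% FBS) received compounds, then recombinant TGF-beta at 500 pg/mL final for 18 hours at 37 degrees C. Per-cell GFP summed per well was normalised to unstimulated and stimulated DMSO controls before curve fitting.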
TDP1 inh: inhibitors of human tyrosyl-DNA phosphodiesterase TDP1 | recombinant TDP1, AlphaScreen DNA substrate cleavage | Potency, µM (top dose mostly 130 µM), inactives show at the top dose activity change, negative = inhibition, usual class: inhibitors | 350,000 tested, 0.28% active | AID 485290; note: potency is the fitted concentration of half-maximal effect; % is set by controls: 0 for no effect and ±100 for the full control effect; nearly all actives have a fitted effect of over 40% in size
Target sequence (Q9NUW8 whole entry, looked up): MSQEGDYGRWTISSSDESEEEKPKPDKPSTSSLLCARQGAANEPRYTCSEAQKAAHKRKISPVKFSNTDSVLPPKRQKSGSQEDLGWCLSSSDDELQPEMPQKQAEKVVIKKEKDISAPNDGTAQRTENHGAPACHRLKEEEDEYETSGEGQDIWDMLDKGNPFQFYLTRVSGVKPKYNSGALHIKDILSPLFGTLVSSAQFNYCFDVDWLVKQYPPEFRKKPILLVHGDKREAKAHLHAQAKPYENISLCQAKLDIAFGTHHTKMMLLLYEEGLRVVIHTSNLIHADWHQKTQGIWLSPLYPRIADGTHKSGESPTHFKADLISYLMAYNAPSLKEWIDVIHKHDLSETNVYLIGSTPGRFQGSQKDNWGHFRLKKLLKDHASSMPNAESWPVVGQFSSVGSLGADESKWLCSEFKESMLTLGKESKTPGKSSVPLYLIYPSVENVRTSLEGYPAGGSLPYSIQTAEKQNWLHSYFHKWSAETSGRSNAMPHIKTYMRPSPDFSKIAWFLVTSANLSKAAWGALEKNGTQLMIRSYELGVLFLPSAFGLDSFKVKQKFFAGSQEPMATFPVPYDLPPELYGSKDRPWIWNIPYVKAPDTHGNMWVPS
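Recombinant E. coli-expressed Tdp1 (1 nM) preincubated with compound 15 min at RT, then 5'-biotin/3'-phosphotyrosine-FITC DNA substrate (15 nM) added for 5 min. AlphaScreen beads (10 ug/ml) added, 10 min RT; tyrosine-FITC cleavage read as signal loss.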
HepG2 tox: HepG2 cytotoxicity, counter-screen for TGF-b inhibitors | HepG2 CAGA-GFP viability, ATP luminescence, 18 h | Potency, µM (series often up to 46.1 µM), without a hit: top-dose activity change, negative = cytotoxicity, actives largely listed as cytotoxic | 410,000 tested, 0.76% active | AID 588856; note: potency is the fitted concentration of half-maximal effect
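HepG2 CAGA-GFP cells (1000/well, DMEM with 1% FBS) received compound, then TGF-beta at 500 pg/mL final, and were incubated 18 hours at 37 degrees C. Viability was read by CellTiter-Glo luminescence. Media-only wells were set as complete cell-killing and DMSO as no toxicity.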
DT40 TDP1 CPT: growth inhibition of DT40 Tdp1-/-;hTDP1 cells with camptothecin (screen for TDP1 inhibitors); chicken DT40 Tdp1-/-;hTDP1 cells + 20 nM CPT, ATP luminescence, 48 h; Potency, µM (top dose mostly 46.2 µM), for inactives: at the top dose activity change, negative = growth inhibition, hits mostly inhibitors; 420,000 tested, 12% active; AID 686979; note: potency is the fitted concentration of half-maximal effect; % is set by controls: 0 for no effect and ±100 for the full control effect; nearly all actives have a fitted effect of over 55% in size
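Chicken DT40 Tdp1-/- cells complemented with human TDP1, 400 cells/well, exposed to compounds plus 20 nM camptothecin for at least 48 h at 37 C; viability read as ATP content by CellTiter-Glo luminescence.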
TDP1 cell noCPT: qHTS for Inhibitors of human tyrosyl-DNA phosphodiesterase 1 (TDP1): qHTS in cells in absence of CPT; 420,000 tested, 15% active; DT40 Tdp1-/- hTDP1 cells, no CPT, ATP luminescence, 48 h; AID 686978, 2013; Potency, µM (series often up to 46.2 µM), without a hit: at the highest dose activity change, negative = growth inhibition, actives largely listed as inhibitors; note: potency is the fitted concentration of half-maximal effect; % is set by controls: 0 for no effect and ±100 for the full control effect; nearly all actives have a fitted effect of over 55% in size
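DT40 Tdp1-/-;hTDP1 cells, no CPT (DMSO vehicle only), 400 cells/well; compounds pin-transferred; ≥48 hr, 37 °C; CellTiter-Glo 30 min RT dark, luminescence read.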
An asterisk follows results filed as active; ? = inconclusive; / = not tested or not shown; [ ] = remark or other dose. Unless noted, calls come from the whole dose curve; as a rule, active = well fitted curve in the direction sought with a large enough effect; inconclusive = small, poorly fitted or top-dose-only effect, or another doubt; inactive = no such curve, though single readings can be large; an effect the other way counts as inactive or inconclusive.

SMILES | IL-1B inflam inh | TGFb inhibitor | TDP1 inh | HepG2 tox | DT40 TDP1 CPT | TDP1 cell noCPT
COc1ccc(NC(=O)Nc2ccc3c(c2)C(=O)N([C@H](C)CO)C[C@H](C)[C@@H](CN(C)Cc2ccc(Cl)c(Cl)c2)OCCCC[C@@H](C)O3)cc1 | ? | -2% | / | 1% | -17% | 16µM*
C[C@@H]1CN([C@@H](C)CO)C(=O)c2cccc(NC(=O)c3ccncc3)c2O[C@@H]1CN(C)Cc1ccc(-c2ccccc2)cc1 | ? | ? | 6% | -23% | ? | ?
CCCCn1c(N)c(N(CC(C)C)C(=O)c2cc(Br)c(Br)s2)c(=O)[nH]c1=O | -26 | -5% | / | -3% | ? | 23µM*
O=C(NCC1=C(c2ccc3ccccc3c2)C[C@@H]2CC[C@H]1N2Cc1ccco1)c1nccs1 | -28 | -18% | / | -41% | ? | 16µM*
Cc1ccc(-n2c(O)c(C=Nc3ccc(S(N)(=O)=O)cc3)c(=O)[nH]c2=O)cc1 | 15 | 10% | -2% | -5% | -8% | 3%
Cc1ccc(S(=O)(=O)N(C)C[C@H]2Oc3cc(Br)ccc3S(=O)(=O)N([C@H](C)CO)C[C@H]2C)cc1 | -28 | ? | / | -22% | ? | 29µM*
COc1ccc2c(c1)C(c1ccc(N(CCCl)CCCl)cc1)=NCC2 | -90* | ? | / | -28% | 16µM* | 13µM*
CCCCc1ccc2[nH]cc(CCN)c2c1 | -89* | ? | -7% | -75% | 21µM* | 21µM*
C=CCn1c(O)c(C(C)=Nc2ccc(N(CC)CC)cc2)c(=O)[nH]c1=O | 39 | 7% | -3% | -1% | 21µM* | 9.2µM*
C[n+]1ccc(-c2cc[n+](C)cc2)cc1 | -27 | 2% | / | 4% | -1% | -4%
CC[C@H](C)[C@H](NC(=O)[C@@H]1CCCN1C(=O)[C@H](CCC(=O)O)NC(=O)[C@@H](NC(=O)[C@H](Cc1ccccc1)NC(=O)[C@@H]1CCCN1C(=O)[C@@H](N)Cc1ccc(O)cc1)C(C)C)C(=O)O | / | / | 7% | / | -1%[4.12 µM] | 5%[4.12 µM]
COC(=O)[C@@H]1C[C@@]2(O)[C@H](O)[C@H](O)[C@H](O)C[C@H]2N1Cc1cccnc1 | / | / | 3% | / | / | /
CCCCC[C@@H]1CCCCC[C@@H](O)C[C@@H](O)[C@H](O)/C=C/C(=O)O1 | -66* | / | / | / | -25% | ?
O=C1c2ccccc2-n2nnc(-c3ccccc3)c2C2c3cc(Br)ccc3CCN12 (stereo not drawn) | 0 | -18% | / | -4% | -16% | ?
COC(=O)c1cccc(NC(=O)c2ccc(S(=O)(=O)N(C)c3ccccc3OC)cc2)c1 | 45 | -28% | / | -49% | 16µM* | 12µM*
COc1cccc(C(c2nnnn2-c2c(C)cccc2C)N2CCC(n3c(=O)[nH]c4ccccc43)CC2)c1OC (stereo not drawn) | -84* | ? | / | -3% | 5.8µM* | 5.8µM*
COc1ccc2nc(N3CCN(C(=O)CS(=O)(=O)c4ccc(C)cc4)CC3)sc2c1 | / | ? | -3% | -9% | 12µM* | 13µM*
O=C1C=CC(=O)C2C1C1(Cl)C(Cl)=C(Cl)C2(Cl)C1(Cl)Cl (stereo not drawn) | -103* | ? | / | -93% | ? | ?
CSc1nc(Cl)c(Br)c(N2CC2)n1 | 10 | 2% | / | 9% | -22% | -19%
COc1ccc(-c2nc(SCC(=O)NC(C)CCc3ccccc3)n[nH]2)cc1 (stereo not drawn) | / | 0% | 0% | -21% | 12µM* | 12µM*
CC(C)C[C@H](NC(=O)[C@H](CC(C)C)NC(=O)[C@H](Cc1ccccc1)NC(=O)[C@@H](N)Cc1ccc(O)cc1)C(=O)N[C@@H](CCCN=C(N)N)C(=O)N[C@@H](CC(N)=O)C(=O)N1CCC[C@H]1C(=O)O | / | / | 6% | / | / | /
CC1C(=O)OC2CCN3CC=C(COC(=O)[C@](C)(O)[C@]1(C)O)C23 (stereo partly drawn) | / | / | -7%[56.1 µM] | / | ? | -28%
O=C(Nc1ccc(Br)cc1)c1ccc(F)c(S(=O)(=O)N2CCCc3ccccc32)c1 | / | ? | 8% | -20% | 12µM* | 8.2µM*
CN(C)c1ccc(/C=C2\C(=O)NC(=O)N(CCc3ccc(F)cc3)C2=O)cc1 | 6 | 3% | -2% | -3% | 6% | 2%
CCOC(=O)/C=C(C)/C=C/C[C@@H](C)CCCC(C)C | / | / | / | / | -8% | 5%

High-throughput results (PubChem BioAssay)
